# Test results taken from PubChem BioAssay (Tox21).
# Unmarked numbers belong to inactive results. Inconclusive results are not listed. A call without a number means that no potency is given here. Active and inactive are the calls of the source. Unless noted, calls come from the whole dose curve; as a rule, active = well fitted curve in the direction sought with a large enough effect in the repeat runs; inconclusive = weak or mixed curves; inactive = no such curve, though single readings can be large; an effect the other way counts as inactive or inconclusive.
# Key:
# [1] = qHTS assay to identify small molecule agonists of the estrogen receptor alpha (ER-alpha) signaling pathway in the presence of an antagonist - cell viability counter screen (AID 1259386); note: series mostly up to about 92 µM; nearly all actives have a fitted effect of over 30% in size
# Method in brief: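 Compounds tested at 15 concentrations for 22 h at 37C alongside 10.0nM (final) ICI-182,780 antagonist, in VM7Luc4E2 cells grown in phenol red-free, charcoal-stripped medium. Viability read by CellTiter-Fluor fluorescence after 1 h reagent incubation.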
# [2] = target: Progesterone receptor (Homo sapiens) (UniProt P06401); test: qHTS assay to identify small molecule agonists of the progesterone receptor (PR) signaling pathway (AID 1346784; calls by dose curve; note: nearly all actives have a fitted effect of over 30% in size)
# Method in brief: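 HEK 293T PR-UAS-bla reporter cells, 2% charcoal-stripped FBS; 6 hr settle at 37C/5% CO2, compound (DMSO) 16 hr, LiveBLAzer B/G FRET substrate 2 hr RT, fluorescence intensity read.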
# [3] = target: Progesterone receptor (Homo sapiens) (UniProt P06401); test: qHTS assay to identify small molecule antagonists of the progesterone receptor (PR) signaling pathway (AID 1346795; active = well fitted inhibition curve with a large enough effect in the signal ratio in the repeat runs, not every such curve was filed as active; the % refers to the signal ratio)
# Method in brief: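 Beta-lactamase reporter, HEK293T PR-UAS-bla line; 2% charcoal-stripped FBS; 6 hr pre-incubation, 37C/5% CO2. Compound + R5020 1 nM final, 16 hr. LiveBLAzer B/G FRET substrate, 2 hr RT; fluorescence intensity read.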
# [4] = qHTS assay to identify small molecule antagonists of the progesterone receptor (PR) signaling pathway - cell viability counter screen (AID 1346798); note: series mostly up to about 92 µM; nearly all actives have a fitted effect of over 50% in size
# Method in brief: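 Luminescence readout (CellTiter-Glo, 30 min, RT) of viability in PR-UAS-bla HEK293T cells exposed to compound and R5020 agonist for 16 hr at 37C, 5% CO2; run in the same wells as the beta-lactamase reporter read.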
# [5] = qHTS assay to identify small molecule agonists of the progesterone receptor (PR) signaling pathway - cell viability counter screen (AID 1346799; calls by dose curve; note: nearly all actives have a fitted effect of over 45% in size)
# Method in brief: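 HEK293T PR-UAS-bla, 3,000 cells/well, 2% charcoal-stripped FBS; 6 h settle, compound 16 h at 37C/5% CO2; LiveBLAzer 2 h RT, then CellTiter-Glo 30 min RT, luminescence read.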
# [6] = qHTS assay to identify small molecule agonists of the TGF-beta/Smad signaling pathway - cell viability counter screen (AID 1346829); note: top concentration of the series differs between compounds; nearly all actives have a fitted effect of over 45% in size
# Method in brief: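 Tox21 qHTS format: SBE-bla HEK 293T cells treated with DMSO-dissolved compounds for 5 hr; CellTiter-Glo luminescence after 30 min at room temperature.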
# [7] = qHTS assay to identify small molecule agonists of the TGF-beta/Smad signaling pathway (AID 1346859; active = well fitted activation curve with a large enough effect in the signal ratio in the repeat runs, not every such curve was filed as active; the % refers to the signal ratio; note: series mostly up to about 77 µM)
# Method in brief: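 Read-out: fluorescence at 460 and 530 nm (405 nm excitation) after a 2 hr room-temperature incubation with beta-lactamase FRET substrate. SBE-bla HEK 293T cells had been treated with test compounds for 5 hr at 37 C.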
# [8] = target: Thyrotropin-releasing hormone receptor (Homo sapiens) (UniProt P34981); test: qHTS assay to identify small molecule antagonists of the thyrotropin-releasing hormone receptor (TRHR) signaling pathway (AID 1346877; active = well fitted inhibition curve with a large enough effect in the repeat runs, not every such curve was filed as active; note: series mostly up to about 51 µM)
# Method in brief: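 Antagonist mode: after a 5 min room-temperature compound exposure, cells were stimulated with 1 nM (final) TRH. Dye-loaded TRHR-HEK293 cells were used, and calcium-dependent fluorescence was followed for 3 min, with 15-point titrations run in triplicate.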
# [9] = target: Thyrotropin-releasing hormone receptor (Homo sapiens) (UniProt P34981); test: qHTS assay to identify small molecule agonists of the thyrotropin-releasing hormone receptor (TRHR) signaling pathway (AID 1346891; calls by dose curve;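 note: HEK293 cells expressing TRHR with calcium dye readout; series mostly up to about 58 µM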)
# Method in brief: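 HEK293/TRHR cells, 1500 per well, 18 h 37 °C; Ca dye 2 h 37 °C; pin-tool compound addition (agonist mode); kinetic fluorescence 3 min, 1 s reads; 15 concentrations, triplicate.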
# [10] = Human pregnane X receptor (PXR) small molecule agonists, qHTS cell viability counter screen (AID 1346977); note: nearly all actives have a fitted effect of over 50% in size
# Method in brief: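 Fluorescence read-out (CellTiter-Fluor) of viability in PXR-Luc HepG2 cells, multiplexed with the luciferase agonist read. Compounds in DMSO added after 5hr plating; 24hr total exposure at 37C, 5% CO2.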
# [11] = Caspase-3/7 induction in HepG2 cells by small molecules, qHTS assay (AID 1346978); note: nearly all actives have a fitted effect of over 15% in size
# Method in brief: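 Wild-type HepG2 cells, 2,000/well, settled 5 hr at 37 C and 5% CO2, then compound-treated for 17 hr; caspase-3/7 activity read by luminescent Caspase-Glo 3/7 after 30 min at room temperature.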
# [12] = Caspase-3/7 induction in CHO-K1 cells by small molecules, qHTS assay (AID 1346980); note: nearly all actives have a fitted effect of over 15% in size
# Method in brief: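 Wild-type CHO-K1 cells exposed to compounds for 17hr at 37 C, 5% CO2. Caspase-3/7 activity then measured by Caspase-Glo 3/7 luminescence after 30min at room temperature.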
# [13] = Caspase-3/7 induction in HepG2 cells by small molecules, qHTS cell viability counter screen (AID 1346981); note: series mostly up to about 92 µM; nearly all actives have a fitted effect of over 30% in size
# Method in brief: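 CellTiter-Fluor fluorescence measured viability in the same wells used for Caspase-Glo 3/7. HepG2 (wild type) at 2,000 cells/well were pre-incubated 5 hr, dosed, and given reagent at 16 hr, with 1 hr further at 37C.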
# [14] = target: Nuclear receptor subfamily 1 group I member 2 (Homo sapiens) (UniProt O75469); test: Human pregnane X receptor (PXR) small molecule agonists, qHTS assay (AID 1346982); note: nearly all actives have a fitted effect of over 35% in size; note: potency is the fitted concentration of half-maximal effect
# Method in brief: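 Agonist mode: luminescence from ONE-Glo after 24 h compound exposure at 37C in HepG2 cells carrying hPXR-responsive CYP3A4 luciferase, plated in charcoal-stripped serum medium 5 h beforehand.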
# [15] = target: Acetylcholinesterase (Homo sapiens) (UniProt P22303); test: Acetylcholinesterase (AChE) small molecule antagonists: colormetric cell-based qHTS assay (AID 1347395; calls by dose curve; note: nearly all actives have a fitted effect of over 30% in size; note: potency is the fitted concentration of half-maximal effect)
# Method in brief: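 SH-SY5Y cells; cpd 30 min 37 C; + DTNB/acetylthiocholine, 90 min 37 C; colorimetric thiocholine read; qHTS.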
# [16] = qHTS assay to identify small molecule antagonists of the TGF-beta/Smad signaling pathway - cell viability counter screen (AID 1346824); note: nearly all actives have a fitted effect of over 50% in size
# Method in brief: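 SBE-bla HEK 293T cells, incubated overnight, then compound plus 0.25 ng/mL TGF-beta1 (stock added) for 5 hr at 37 C. Viability was read in the same wells by CellTiter-Glo luminescence after 30 min at room temperature.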
# [17] = Caspase-3/7 induction in CHO-K1 cells by small molecules, qHTS cell viability counter screen (AID 1346979); note: nearly all actives have a fitted effect of over 35% in size
# Method in brief: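 CHO-K1 wt, 1,500 cells/well; 5hr pre-incubation 37C/5% CO2; compound pin transfer (DMSO); 16hr exposure; CellTiter-Fluor added, 1hr, fluorescence read.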
# [18] = target: Nuclear receptor subfamily 1 group I member 2 (Rattus norvegicus) (UniProt Q9R1A7); test: Rat pregnane X receptor (rPXR) activation by small molecules, qHTS assay (AID 1346983); settings: rPXR luciferase reporter cells, One-Glo luminescence, 24 h; max activation: hits give high values; note: nearly all actives have a fitted effect of over 20% in size
# Method in brief: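 Cell-based rPXR activation assay: rPXR cells, 2,000 per well, rested 5hr at 37 C, then exposed to compounds in DMSO for 24 hr at 37 C. Luciferase activity read by One-Glo luminescence after 30 min at room temperature.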
# [19] = target: Nuclear receptor subfamily 1 group I member 2 (Homo sapiens) (UniProt O75469); test: CYP3A4 induction through human pregnane X receptor (PXR) by small molecules, qHTS assay (AID 1346984); note: nearly all actives have a fitted effect of over 40% in size
# Method in brief: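 Read-out is luminescence after One-Glo addition, following a 3 hr, 37C incubation with Luciferin-IPA CYP3A4 substrate (3uM final). Before that, compounds were on DPX-2 cells (HepG2 co-transfected with PXR element plus CYP3A4-promoter luciferase) for 24 hr at 37C.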
# [20] = target: Nuclear receptor subfamily 1 group I member 2 (Homo sapiens) (UniProt O75469); test: Human pregnane X receptor (PXR) activation by small molecules, qHTS assay (AID 1346985); note: nearly all actives have a fitted effect of over 40% in size
# Method in brief: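 DPX-2 cells (HepG2 co-transfected with a PXR response element and a CYP3A4-promoter luciferase construct) were seeded at 2,000 per well, rested 5 hr at 37C, then exposed to DMSO-dissolved compounds for 24 hr. Activation was read as luciferase luminescence.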
# Chain of Acetylcholinesterase (Homo sapiens) (P22303 whole entry, looked up): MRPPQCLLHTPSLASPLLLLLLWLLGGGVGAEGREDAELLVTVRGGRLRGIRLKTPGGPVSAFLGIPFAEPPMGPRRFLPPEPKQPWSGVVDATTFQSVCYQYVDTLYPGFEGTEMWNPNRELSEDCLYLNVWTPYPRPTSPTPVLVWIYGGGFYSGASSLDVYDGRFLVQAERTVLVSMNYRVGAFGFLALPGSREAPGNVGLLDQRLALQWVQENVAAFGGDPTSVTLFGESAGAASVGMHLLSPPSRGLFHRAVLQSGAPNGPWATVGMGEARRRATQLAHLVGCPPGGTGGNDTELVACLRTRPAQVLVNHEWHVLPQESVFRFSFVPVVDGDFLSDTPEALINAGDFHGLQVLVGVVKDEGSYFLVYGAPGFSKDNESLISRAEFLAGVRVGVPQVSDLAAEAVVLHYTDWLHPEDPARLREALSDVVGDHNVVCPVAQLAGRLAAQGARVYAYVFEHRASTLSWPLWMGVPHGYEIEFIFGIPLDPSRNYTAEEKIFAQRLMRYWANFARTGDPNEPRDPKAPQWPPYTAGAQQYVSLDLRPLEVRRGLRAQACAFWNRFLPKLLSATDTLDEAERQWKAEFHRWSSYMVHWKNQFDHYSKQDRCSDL
# Chain of Progesterone receptor (Homo sapiens) (P06401 whole entry, looked up): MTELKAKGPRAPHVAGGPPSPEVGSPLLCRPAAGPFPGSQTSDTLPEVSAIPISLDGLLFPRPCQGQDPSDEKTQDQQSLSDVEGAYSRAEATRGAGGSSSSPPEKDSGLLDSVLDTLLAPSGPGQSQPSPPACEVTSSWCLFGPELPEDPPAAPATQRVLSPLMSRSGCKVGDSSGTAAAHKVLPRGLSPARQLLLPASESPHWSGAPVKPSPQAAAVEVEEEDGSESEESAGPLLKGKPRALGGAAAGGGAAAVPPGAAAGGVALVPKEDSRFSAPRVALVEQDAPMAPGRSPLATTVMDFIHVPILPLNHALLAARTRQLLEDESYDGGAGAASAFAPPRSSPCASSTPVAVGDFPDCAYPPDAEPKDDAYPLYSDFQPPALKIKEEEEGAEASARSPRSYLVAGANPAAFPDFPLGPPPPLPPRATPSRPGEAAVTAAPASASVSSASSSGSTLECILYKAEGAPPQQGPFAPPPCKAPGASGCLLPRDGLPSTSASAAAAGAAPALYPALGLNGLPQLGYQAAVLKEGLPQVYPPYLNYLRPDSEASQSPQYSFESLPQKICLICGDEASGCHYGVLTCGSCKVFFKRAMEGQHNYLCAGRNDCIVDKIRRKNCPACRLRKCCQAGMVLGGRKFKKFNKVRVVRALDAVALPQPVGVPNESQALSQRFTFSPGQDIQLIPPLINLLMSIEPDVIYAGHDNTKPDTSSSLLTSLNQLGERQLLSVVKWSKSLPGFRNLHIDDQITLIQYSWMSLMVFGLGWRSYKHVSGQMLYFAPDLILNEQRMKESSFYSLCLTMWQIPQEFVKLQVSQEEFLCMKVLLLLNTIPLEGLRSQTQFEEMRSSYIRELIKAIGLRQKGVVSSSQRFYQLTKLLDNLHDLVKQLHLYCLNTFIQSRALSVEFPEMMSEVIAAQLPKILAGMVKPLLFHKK
# Chain of Thyrotropin-releasing hormone receptor (Homo sapiens) (P34981 whole entry, looked up): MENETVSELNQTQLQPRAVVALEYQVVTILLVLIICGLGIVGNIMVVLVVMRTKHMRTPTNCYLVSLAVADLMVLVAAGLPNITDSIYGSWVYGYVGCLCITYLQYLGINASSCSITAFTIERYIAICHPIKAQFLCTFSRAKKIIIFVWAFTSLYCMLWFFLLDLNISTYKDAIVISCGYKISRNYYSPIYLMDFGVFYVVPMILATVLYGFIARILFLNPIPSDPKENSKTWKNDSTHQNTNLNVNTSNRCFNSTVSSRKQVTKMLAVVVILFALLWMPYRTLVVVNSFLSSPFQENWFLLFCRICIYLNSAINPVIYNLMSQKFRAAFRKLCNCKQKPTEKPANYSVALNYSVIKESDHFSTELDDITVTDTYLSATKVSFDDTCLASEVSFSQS
# Chain of Nuclear receptor subfamily 1 group I member 2 (Homo sapiens) (O75469 whole entry, looked up): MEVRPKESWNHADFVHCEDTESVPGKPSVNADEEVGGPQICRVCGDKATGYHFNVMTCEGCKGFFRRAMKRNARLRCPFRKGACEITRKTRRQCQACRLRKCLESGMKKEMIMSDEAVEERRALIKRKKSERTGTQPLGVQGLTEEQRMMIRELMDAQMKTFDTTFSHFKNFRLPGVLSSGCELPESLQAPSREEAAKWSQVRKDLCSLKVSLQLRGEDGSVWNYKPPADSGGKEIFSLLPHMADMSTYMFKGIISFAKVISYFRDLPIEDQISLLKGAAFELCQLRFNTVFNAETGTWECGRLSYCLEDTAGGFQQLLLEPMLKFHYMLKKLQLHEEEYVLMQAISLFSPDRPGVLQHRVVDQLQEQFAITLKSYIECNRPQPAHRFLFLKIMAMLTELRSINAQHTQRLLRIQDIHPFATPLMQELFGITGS
# Chain of Nuclear receptor subfamily 1 group I member 2 (Rattus norvegicus) (Q9R1A7 whole entry, looked up): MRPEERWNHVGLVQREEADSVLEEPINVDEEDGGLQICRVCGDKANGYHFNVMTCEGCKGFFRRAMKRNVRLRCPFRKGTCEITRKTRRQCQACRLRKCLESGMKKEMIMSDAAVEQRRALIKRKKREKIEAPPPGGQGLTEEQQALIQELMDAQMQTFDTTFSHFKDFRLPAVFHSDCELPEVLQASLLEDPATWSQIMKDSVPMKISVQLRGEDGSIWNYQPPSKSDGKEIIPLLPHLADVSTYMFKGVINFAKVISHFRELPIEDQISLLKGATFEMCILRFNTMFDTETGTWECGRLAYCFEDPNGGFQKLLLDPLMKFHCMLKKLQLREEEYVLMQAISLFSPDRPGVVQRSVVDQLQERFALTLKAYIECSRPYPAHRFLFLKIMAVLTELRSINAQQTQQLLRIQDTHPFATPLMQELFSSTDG
SMILES,Potency [1],Potency [2],Potency [3],Potency [4],Potency [5],outcome [6],outcome [7],outcome [8],outcome [9],Potency [10],Potency [11],Potency [12],Potency [13],Potency [14],Potency [15],Potency [16],Potency [17],max activation [18] [%],Potency [19],Potency [20]
Fc1cc(Br)ccc1CBr,inactive,inactive,inactive,inactive,inactive,inactive,inactive,inactive,inactive,inactive,inactive,inactive,inactive,inactive,inactive,,,,,
ClCC(Cl)Cl,inactive,inactive,inactive,inactive,,inactive,inactive,,,inactive,inactive,inactive,inactive,inactive,36.8 µM (active),inactive,inactive,,,
NC(=O)c1cc([N+](=O)[O-])cc([N+](=O)[O-])c1,inactive,inactive,inactive,inactive,,inactive,inactive,inactive,inactive,,inactive,inactive,inactive,inactive,,,inactive,-0.752,inactive,inactive
O=CNC(N1CCN(C(NC=O)C(Cl)(Cl)Cl)CC1)C(Cl)(Cl)Cl (stereo unspecified),inactive,inactive,inactive,inactive,,inactive,inactive,inactive,inactive,inactive,inactive,inactive,inactive,27.3 µM (active),inactive,inactive,inactive,,,
